# Source: PubChem BioAssay
# BLM inh: Bloom syndrome helicase (human) inhibition; P54132; recombinant BLM DNA unwinding, fluorescence dequenching; Potency, µM (doses to about 56.1 µM), inactives show at the top dose activity change, negative = inhibition, actives largely listed as inhibitors; hit rate 0.2% among 350,000;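 note: plate controls were vehicle for no effect and no enzyme for full effect; nearly all actives have a fitted effect of over 35% in size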
# JMJD2E inh: blocks human JMJD2E demethylase activity. Potency, µM (highest dose often 57.1 µM), inactives show at the highest dose activity change, negative = inhibition, usual class: inhibitors. hit rate 1.6% among 230,000. B2RXH2. AID 2147. JMJD2E catalytic domain, FDH-coupled NADH fluorescence (FDH is formaldehyde dehydrogenase);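 note: 0% = wells with enzyme and -100% = buffer wells without enzyme; nearly all actives have a fitted effect of over 50% in size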
# Target sequence (B2RXH2 1-337 limits assumed): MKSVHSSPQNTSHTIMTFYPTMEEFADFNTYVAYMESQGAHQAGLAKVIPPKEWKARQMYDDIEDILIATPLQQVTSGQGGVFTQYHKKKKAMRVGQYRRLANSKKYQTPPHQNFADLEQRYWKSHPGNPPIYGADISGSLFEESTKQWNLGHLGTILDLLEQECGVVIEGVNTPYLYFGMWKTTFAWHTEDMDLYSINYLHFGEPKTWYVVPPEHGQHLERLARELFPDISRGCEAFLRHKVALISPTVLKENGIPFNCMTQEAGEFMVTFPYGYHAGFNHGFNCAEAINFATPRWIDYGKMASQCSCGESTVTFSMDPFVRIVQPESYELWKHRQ
# TDP1 block: inhibitors of human tyrosyl-DNA phosphodiesterase TDP1; hit rate 0.28% among 350,000; Q9NUW8; Potency, µM (titrated, usually from 130 µM), inactives show at the top dose activity change, negative = inhibition, actives largely listed as inhibitors; AID 485290; recombinant TDP1, AlphaScreen DNA substrate cleavage; note: nearly all actives have a fitted effect of over 40% in size
#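 Recombinant human Tdp1 (E. coli-expressed, 1 nM final) preincubated with compounds 15 min at room temperature, then 5'-biotin/3'-phosphotyrosine-FITC DNA substrate (15 nM final) added for 5 min. AlphaScreen beads (10 ug/ml final) added 10 min; cleavage lowers signal.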
# RECQ1 helicase: inhibitors of human RECQ1 DNA helicase; Potency, µM (highest dose often 57.3 µM), for the others: top-dose activity, negative = inhibition, hits mostly inhibitors; hit rate 0.54% among 240,000; P46063; AID 2549; RECQ1 DNA unwinding, red fluorescence kinetic read;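 note: plate controls were vehicle for no effect and no enzyme for full effect; nearly all actives have a fitted effect of over 30% in size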
#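 50 nM RECQ1T1 preincubated 15 min with compound in Tris pH 8.0 buffer with MgCl2, DTT, Tween-20 and 2.5 ug/ml poly(dI-dC); started with 200 nM TAMRA/BHQ-2 forked duplex and 2 mM ATP. Unwinding read as fluorescence (525/598 nm), two reads 2 h apart.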
# L3MBTL1 block: L3MBTL1 (human) inhibition. Q9Y468. AlphaScreen L3MBTL1–H3K9me1 peptide binding. Potency, µM (doses to about 57.1 µM), without a hit: at the top dose activity, negative = inhibition, hits mostly inhibitors. hit rate 0.66% among 230,000; note: nearly all actives have a fitted effect of over 60% in size
#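 AlphaScreen assay: L3MBTL1 (50 nM final) was preincubated 30 min at room temperature with biotinylated H3(1-15)K9me1 peptide (75 nM final), then 30 min with library compounds; streptavidin donor and nickel chelate acceptor beads (10 ug/mL final) added, 30 min dark.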
# APE1 inh: APE1 (human) endonuclease inhibition. hit rate 0.35% among 350,000. P27695. Potency, µM (titrated, usually from 65.8 µM), for the others: at the top dose activity change, negative = inhibition, actives largely listed as inhibitors. recombinant APE1, TAMRA/BHQ-2 abasic DNA cleavage fluorescence;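 note: plate controls were vehicle for no effect and reference inhibitor for full effect; nearly all actives have a fitted effect of over 55% in size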
# Target sequence (P27695 whole entry, looked up): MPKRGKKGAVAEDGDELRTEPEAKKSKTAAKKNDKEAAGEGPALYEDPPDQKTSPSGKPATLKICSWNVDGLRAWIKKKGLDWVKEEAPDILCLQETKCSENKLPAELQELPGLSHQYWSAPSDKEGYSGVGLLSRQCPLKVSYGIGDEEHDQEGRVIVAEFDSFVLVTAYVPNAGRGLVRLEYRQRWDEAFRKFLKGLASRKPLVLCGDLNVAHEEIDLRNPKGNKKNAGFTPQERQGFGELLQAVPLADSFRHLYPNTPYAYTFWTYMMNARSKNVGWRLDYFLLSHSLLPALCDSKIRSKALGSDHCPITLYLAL
#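 Kinetic fluorescence read (525 ex/598 em nm, three reads 60 s apart) of AP-site incision; signal = third minus first read. Enzyme 0.75 nM, dual-labelled THF duplex 50 nM, compound preincubation 15 min RT.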
# Starred values were filed as active, the others as inactive; i = inactive; ? = inconclusive; . = no result shown; ! = not active in a repeat; [ ] = another dose, or the depositor's remark. Only a selection was taken, and hits are over-represented in it overall. Unless noted, calls come from the whole dose curve; as a rule, active = well fitted curve in the direction sought with a large enough effect; inconclusive = small, poorly fitted or top-dose-only effect, or another doubt; inactive = no such curve, though single readings can be large; an effect the other way counts as inactive or inconclusive. Unless noted, % is set by controls: 0 for no effect and ±100 for the full control effect; potency is the fitted concentration of half-maximal effect.
SMILES,BLM inh,JMJD2E inh,TDP1 block,RECQ1 helicase,L3MBTL1 block,APE1 inh
Cc1ccc2nc(-c3ccc(N=Nc4cc(S(=O)(=O)O)c5ccccc5c4O)cc3)sc2c1S(=O)(=O)O,.,.,-7%,.,.,.
CCCCN(Cc1cccs1)S(=O)(=O)c1cc(-c2cc(C)no2)ccc1C,-9%,.,-8%,.,.,.
COC1=C(OC)C(=O)c2ccccc2C1=O,.,11µM*,.,-11%,.,-5%
COC(=O)Cc1[nH]n(-c2nc3ccccc3s2)c(=O)c1C(C)=Nc1ccc(Cl)cc1,0%,35µM*,.,i,-12%,11%
CCc1nnc(SCC(=O)Nc2cccc(C(F)(F)F)c2)c2cc3oc(C)cc3n12,1%,.,-3%,.,.,.
Cc1nc(=S)c2ccccc2[nH]1,1%,-4%,7%,i,.,4%
CN(C)c1ccc(C(=C2C=CC(=[N+](C)C)C=C2)c2ccc(N(C)C)cc2)cc1,22µM*!,?,20%,10µM*,.,?
COc1ccc(Cc2nnc(NCCO)[nH]c2=O)cc1,-3%,.,1%,.,.,2%
Cc1ccccc1Cn1cc(S(=O)(=O)c2ccc(F)cc2)c(=O)c2cc3c(cc21)OCO3,-3%,.,4%,.,.,.
Cc1cc(-c2ccc(N=Nc3c(S(=O)(=O)O)cc4cc(S(=O)(=O)O)cc(N)c4c3O)c(C)c2)ccc1N=Nc1c(S(=O)(=O)O)cc2cc(S(=O)(=O)O)cc(N)c2c1O,-83%,.,.,.,0.2µM*,0.47µM*
C=CCc1cccc(/C=N/NC(=O)CCCNc2ccc(C)cc2)c1O,-8%,?,8%,-12%,-12%,-7%
Cc1ccc(NC2=C(N3CCCCC3)C(=O)c3ccccc3C2=O)cc1,-6%,1%,-1%,-7%,-10%,?
COCCCCCCCCCCCC(=O)O,1%,7%,5%,2%,.,2%
CC[C@H](C)[C@H](NC(=O)[C@H](C)NC(=O)[C@@H](N)C(C)C)C(=O)N[C@H](C(=O)N[C@H](C(=O)N[C@@H](CC(C)C)C(=O)N[C@H](C(=O)N[C@@H](CCCCN)C(=O)O)C(C)C)C(C)C)[C@@H](C)O,-4%,.,11%,-15%,.,-2%
COc1ccccc1NC(=O)Cn1c(O)c(N=NC(=O)c2ccccc2O)c2ccccc21,18µM*,-14%,-14%,i,3%,0%
COc1ccc2c(c1)c1c(c(=O)n(-c3ccc(OC)c(OC)c3)c(=O)n1Cc1ccc(F)cc1)n2C,-6%,.,8%,.,.,.
CCCCNC(=O)c1ccc2nc(-c3ccco3)c(-c3ccco3)nc2c1,16µM*,?,-8%,2%,32µM*,-5%
C=CCn1c(CNc2ccccc2)nnc1SCC(=O)N/N=C/c1ccccc1O,-2%,14µM*,9%,-6%,-5%,8%
CCc1ccc(O)c(N=Cc2ccccc2O)c1,-5%,?,7%,-5%,.,-1%
Nc1cc(S(=O)(=O)N2CCN(S(=O)(=O)c3ccc4c(c3)OCCO4)CC2)ccn1,.,.,-3%,.,.,.
Cc1cccn2c(=O)c3cc(C(=O)NCc4ccco4)c(=N)n(C4CCCCC4)c3nc12,47%,.,.,.,.,17µM*
COc1cc(/C=N/n2c(-c3ccccc3)n[nH]c2=S)ccc1O,4%,25µM*,1%,0%,-12%,22%
Cc1cc(C=O)c(C)n1-c1cc(C(=O)O)cc(C(=O)O)c1,8%,?,-2%,i,5µM*,17%
O=C(O)c1ccc(-c2ccc(/C=c3/sc4nc5ccccc5n4c3=O)o2)cc1Cl,?,.,.,.,.,9.5µM*
CC(C)OC(=O)[C@@H]1CC[C@H](C)[C@@H](CCC[C@@H]2C[C@@H](O)C[C@H](CC#N)O2)O1,1%,-4%,16%,1%,.,0%
SMILES,BLM inh,JMJD2E inh,TDP1 block,RECQ1 helicase,L3MBTL1 block,APE1 inh
O=C(CN1C(=O)CCSc2ccccc21)Nc1ccc(C(F)(F)F)cc1,-13%,.,0%,.,.,.
COC(=O)NC(CC(C)=O)c1ccco1 (stereo not given),5%[12.4 µM],.,12%[21 µM],i[11.5 µM],.,12%[12.4 µM]
CCn1cc(C(=O)N2CCN(c3ccc(OC)cc3)CC2)c(=O)c2cc(S(=O)(=O)N(C)C3CCCCC3)ccc21,-2%,.,-2%,.,.,.
COc1ccc(C2Nc3ccccc3C(=O)N2Cc2ccccc2)cc1COc1ccccc1F (stereo not given),.,.,0%,.,.,.
O=C(NCC(c1ccco1)N1CCCCC1)c1cccnc1 (stereo not given),.,.,1%,.,-1%,-7%
CCCCNC(=O)C(C#N)c1nc2ccccc2nc1N1CCN(c2ccccc2F)CC1 (stereo not given),-11%,32µM*,6%,6%,-9%,8%
CCOC(=O)c1c(-c2ccc(F)cc2)csc1NC(=O)CCN1CCOCC1,-2%,25µM*,.,-1%,-10%,16%
O=C(Nc1ccccc1)C12CC1/C(=N\O)c1ccccc1O2 (stereo not given),.,.,10%,-2%,.,-1%
CCOC(=O)c1c(C)oc2c1c(C=NCC1CCCO1)c(O)c1ccccc12 (stereo not given),-2%,5%,-1%,18%,0%,5%
COc1cc(N=C2C(=O)N3c4c(cccc42)C(C)=CC3(C)C)cc(OC)c1,-1%,-20%,9%,-8%,-7%,0%
COc1cccc(C)c1NC(=O)C(OC(=O)CNC(=O)c1ccccc1)c1ccccc1 (stereo not given),.,.,1%,.,.,.
CCN(CC)c1ccc2nc3ccccc3[n+](CC)c2c1,?,.,12%,.,20µM*,5%
O=C(CCc1ccccc1)NCC(=O)N/N=C/c1ccc(O)cc1O,-1%,6.3µM*,6%,2%,-8%,0%
O=C1c2ccccc2-c2onc3ccc(NCCCn4ccnc4)c1c23,35µM*,2%,10%,28µM*,.,28µM*
S=C(Nc1ccc(Cl)c(Cl)c1)N1CCCC1,-4%,.,.,.,.,57%
COC(=O)CN1C(=O)N/C(=C/c2ccc(C)o2)C1=O,0%,?,-3%,-5%,.,8%
O=C(/C=C/c1ccco1)c1ccc(NC(=O)C23CC4CC(CC(C4)C2)C3)cc1,?,32µM*,0%,-3%,22µM*,0%
CC(NC(=O)CCCn1c(=O)c2cccn2c2cccnc21)c1ccccc1 (stereo not given),-3%,.,5%,.,.,.
